A short description of assay [1]: NCI Yeast Anticancer Drug Screen. Data for the rad50 strain (AID 155).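 Further: 0% = growth of vehicle-only cultures of the same strain.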 Particulars: S. cerevisiae rad50 strain growth inhibition; at 50.0 µM; active compounds read high. In outline: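 Inhibition values express reduced yeast growth in compound-treated cultures relative to vehicle-treated controls.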
A short description of assay [2]: NCI Yeast Anticancer Drug Screen. Data for the mec2-1 strain (AID 157). Particulars: S. cerevisiae mec2-1 strain, at 50.0 µM, active compounds read high. In a few lines:
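Compounds were applied to mec2-1 yeast cells. Their growth was then compared with that of vehicle-treated cultures to give growth inhibition.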

Assay [3] in a line: NCI Yeast Anticancer Drug Screen. Data for the sgs1 mgt1 strain (AID 161).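 Further: 0% = growth of cultures given vehicle only.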 The note with it: S. cerevisiae sgs1 mgt1 strain, at 50.0 µM, active compounds read high. In a few lines:
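Percent growth inhibition was derived by comparing compound-exposed mutant yeast with vehicle-exposed cultures. The strain carries alterations in DNA damage repair.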

Assay [4] in a line: NCI Yeast Anticancer Drug Screen. Data for the cln2 rad14 strain (AID 165).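 Further: 0% = growth equal to vehicle treated cultures.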 Particulars: S. cerevisiae cln2 rad14 strain, at 50.0 µM, active compounds read high. In a few lines:
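Strain: cln2 rad14 yeast, altered in cell cycle control and DNA damage repair. Read-out: growth inhibition vs vehicle.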

Assay [5] can be described thus: NCI Yeast Anticancer Drug Screen. Data for the bub3 strain (AID 167). The note with it: S. cerevisiae bub3 mutant strain, at 50.0 µM, active compounds read high. In outline: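 Steps: expose the mutant yeast strain to compound; grow alongside vehicle-treated cultures; measure growth; express inhibition against the vehicle cultures.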
The nature of assay [6]: NCI Yeast Anticancer Drug Screen. Data for the mlh1 rad18 strain (AID 175). The note with it: S. cerevisiae mlh1 rad18 strain growth inhibition; at 50.0 µM; active compounds read high. In outline: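 A repair-deficient yeast strain is exposed to test compound, and growth is scored relative to vehicle-treated controls.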

Values joined by “and” are separate entries in the source; they are usually repeats but may differ in a detail not shown here. Equal entries are not always repeated. This is part of a sample that, as a whole, favours compounds with a hit. Of some 79,000 tested, about 15% had one in any assay. A number with no mark means an inactive call. Active and inactive are the calls of the source. No stated cut-off is given here; in the data, active means growth inhibition above about 70%; inactive means the rest.

Consider `CN(C)CCc1ccc(O)cc1`, for which the growth inhibition in assay [1] was 3.9% and -2.85%; in assay [2], 4.2% and 2.8%; in assay [3], 10.1% and -3.15%; in assay [4], 5.55% and -16.4%; in assay [5], 2.85% and -2.9%; in assay [6] it was -0.85% and 4.85%.

Turning to `N=C(N)c1nn[nH]n1`, the growth inhibition is -18.9% in assay [1]; -5.25% in assay [2]; -19.8% in assay [3]; 1.75% in assay [4]; -7.05% in assay [5]; -27.3% in assay [6].

As for `CC(C)[CH2][Sn]([CH2]C(C)C)([CH2]C(C)C)[C](C)(C)C`, the growth inhibition in assay [1] was 99.3% (active); in assay [2], 99.7% (active); in assay [3], 99.5% (active); in assay [4], 99.2% (active); in assay [5], 99.4% (active); in assay [6], 99.5% (active).

For the compound `CC(C)C(=O)OCC1CCCN2CCCCC12` (centres undefined), the growth inhibition in assay [1] is 26.9%; in assay [2], 26.4%; in assay [3], 11.9%; in assay [4], 19.2%; in assay [5] it was 30.3%; in assay [6], -35.2%.

Take `CC12CCC(O)CC1CCC1C2CCC2(C)C(C3=CC(=O)OC3)CCC12O` (centres undefined): the growth inhibition was -42.8% in assay [1]; -33.6% in assay [2]; -18.8% in assay [3]; -10.2% in assay [4]; -23.2% in assay [5]; -20.1% in assay [6].

As for `C1CCC(NC2CCCC2)C1`, the growth inhibition in assay [1] is 13.4%; in assay [2] it was -0.5%; in assay [3], 10.1%; in assay [4], 11.7%; in assay [5], -8.4%; in assay [6] it was 5.45%.

As for `COc1ccc2c(c1)-c1c(ccc(OC)c1OC(=O)C(=O)c1ccccc1)CC(Cl)N(C)CC2.[O]=[Cr](=[O])([OH])[OH]` (centres undefined), the growth inhibition in assay [1] was -18.3%; in assay [2] it was -0.55%; in assay [3], -19.5%; in assay [4] it was -17%; in assay [5] it was -1.3%; in assay [6], -1.25%.

On to `O=C1[C@@H]2[C@H](C(=O)N1c1ccccc1)[C@H]1CC[C@H]2N1C(=O)c1ccccc1`, for which the growth inhibition was 18.9% in assay [1]; 17.4% in assay [2]; 2.2% in assay [3]; 2.75% in assay [4]; 13.2% in assay [5]; 6.5% in assay [6].

`O=NN(CCF)C(=O)NCCO`: the growth inhibition in assay [1] was 1.9%; in assay [2] it was -7.3%; in assay [3], 7.75%; in assay [4], 12.4%; in assay [5], 1.75%; in assay [6], -32.2%.

As for `CCOP(=O)(OCC)/C(C#N)=C/c1ccccc1OC`, the growth inhibition in assay [1] is 40.5%; in assay [2], -1.3%; in assay [3], 0.15%; in assay [4] it was -4.65%; in assay [5], -14.8%; in assay [6] it was 27.6%.

Consider `CCC(C)C1NC(=O)C2CCCN2C(=O)C(CC2CO2)OC(=O)CCNC(=O)C(C)N(C)C(=O)C(C(C)C)N(C)C1=O` (centres undefined), for which the growth inhibition in assay [1] was 55.1%; in assay [2], 5.15%; in assay [3], 41.2%; in assay [4] it was 31.6%; in assay [5], 36%; in assay [6] it was 28.8%.

For `CC([NH-])C[NH-].CC([NH-])C[NH-].[Co].[NH2-].[NH2-]` (centres undefined), the growth inhibition in assay [1] was -10%; in assay [2] it was -6.5%; in assay [3], 6.15%; in assay [4], -41.2%; in assay [5], 35.2%; in assay [6], 18.4%.

With `CN1CCN(c2nc(N)c(Br)c(Cl)n2)CC1`, the growth inhibition in assay [1] is -2.85%; in assay [2] it was 3.65%; in assay [3], -14.8%; in assay [4], -1.85%; in assay [5], 2.95%; in assay [6], -10.2%.

As for `CC1(C)N=C(NN=C2CCCCC2)SP1(=O)NNc1ncccn1` (centres undefined), the growth inhibition in assay [1] was 30.1%; in assay [2] it was 11.7%; in assay [3] it was 25.8%; in assay [4], 1.95%; in assay [5], 15.1%; in assay [6] it was 23.2%.

For `CC1=CC2OC3CC(OC(=O)/C=C/C=C/C(OCCC4=CC(=O)OC4)C(C)O)C(C)(C2(CO)CC1)C31CO1` (centres undefined), the growth inhibition is 31.8% in assay [1]; -0.7% in assay [2]; 11.6% in assay [3]; 25.2% in assay [4]; 8.5% in assay [5]; -2.2% in assay [6].

With `O=C(Nc1cccc(F)c1)c1c(O)[nH]c(=S)[nH]c1=O`, the growth inhibition in assay [1] was 26.1%; in assay [2], 14.3%; in assay [3] it was 38.4%; in assay [4], 10.9%; in assay [5], 21.3%; in assay [6] it was 40.2%.

Turning to `Oc1ccc(Cc2ccc(O)cc2)cc1`, the growth inhibition in assay [1] was -0.2%; in assay [2], -3.4%; in assay [3], -0.3%; in assay [4], -16.3%; in assay [5], -3.1%; in assay [6], 5.85%.

As for `O=C(Cc1ccccc1)OC1CCCC1`, the growth inhibition is 14.6% in assay [1]; -4.6% in assay [2]; -7.15% in assay [3]; -39% in assay [4]; -3.3% in assay [5]; 19% in assay [6].

Take `c1ccc2c(c1)[Se]c1ccccc1[Se]2`: the growth inhibition was -14.2% in assay [1]; -22.8% in assay [2]; 0.65% in assay [3]; 8.55% in assay [4]; 23.1% in assay [5]; -7.45% in assay [6].

The values above are taken from PubChem BioAssay (NCI).
